According to PubChem BioAssay AID1159580 (chemical genetic matrix, 2015):
The campaign covered roughly 5,500 compounds. About 2,000 (36%) were called active. Inconclusive results (about 18%) are left out. Rule as the data show it: active = normalized growth mostly below about 0.91 (no sharp cut-off); inconclusive = no clear call, values can overlap the other calls; inactive = mostly above about 0.92. Some of the results follow.

Test: chemical genetic growth profiling, strain panel (AID 1159580);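 also: tested at 20 µM; growth read once vehicle control cultures reached saturation at 30 °C; 1 = growth at the plate median or of vehicle wells; lower values mean less growth of the strain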
Conditions: growth OD

Measured: normalized growth

CCCC(C)C1(CC)C(=O)NC(=O)NC1=O (configuration not stated)
inactive: S. cerevisiae deletion strains, locus YJR075W, strain HOC1, stronger effect = lower value 1.04 | S. cerevisiae deletion strains, locus YKL009W, strain mrt4, stronger effect = lower value 1.03 | S. cerevisiae deletion strains, locus YKL068W, stronger effect = lower value 1.01 | S. cerevisiae deletion strains, locus YKL085W, strain MDH1 (second series), stronger effect = lower value 1.02 | S. cerevisiae deletion strains, locus YKL085W, strain MDH1, stronger effect = lower value 1.02 | S. cerevisiae deletion strains, locus YKL160W, strain elf1, stronger effect = lower value 1 | S. cerevisiae deletion strains, locus YKL190W, strain CNB1, stronger effect = lower value 1.02 | S. cerevisiae deletion strains, locus YKR001C, strain vps1, stronger effect = lower value 1.03 | S. cerevisiae deletion strains, locus YKR026C, strain gcn3, stronger effect = lower value 0.998 | S. cerevisiae deletion strains, locus YKR091W, strain srl3, stronger effect = lower value 1 | S. cerevisiae deletion strains, locus YLL001W, strain dnm1, stronger effect = lower value 0.994 | S. cerevisiae deletion strains, locus YLL026W, stronger effect = lower value 1 | S. cerevisiae deletion strains, locus YLL041C, strain sdh2, stronger effect = lower value 1 | S. cerevisiae deletion strains, locus YLR027C, strain aat2, stronger effect = lower value 0.998 | S. cerevisiae deletion strains, locus YLR039C, strain RIC1, stronger effect = lower value 1.1 | S. cerevisiae deletion strains, locus YLR058C, strain SHM2, stronger effect = lower value 1.01 | S. cerevisiae deletion strains, locus YLR102C, strain apc9, stronger effect = lower value 1.02 | S. cerevisiae deletion strains, locus YLR113W, strain HOG1, stronger effect = lower value 0.985 | S. cerevisiae deletion strains, locus YLR221C, strain rsa3, stronger effect = lower value 1 | S. cerevisiae deletion strains, locus YLR258W, strain gsy2, stronger effect = lower value 1 | S. cerevisiae deletion strains, locus YLR262C, strain YPT6 (second series), stronger effect = lower value 1.02 | S. cerevisiae deletion strains, locus YLR262C, strain YPT6, stronger effect = lower value 1.11 | S. cerevisiae deletion strains, locus YLR268W, strain sec22, stronger effect = lower value 1.01 | S. cerevisiae deletion strains, locus YLR320W, strain mms22, stronger effect = lower value 1.01 | S. cerevisiae deletion strains, locus YLR330W, strain CHS5, stronger effect = lower value 1.01 | S. cerevisiae deletion strains, locus YLR342W, strain FKS1 (second series), stronger effect = lower value 1.04 | S. cerevisiae deletion strains, locus YLR342W, strain FKS1, stronger effect = lower value 1 | S. cerevisiae deletion strains, locus YLR357W, strain rsc2, stronger effect = lower value 0.984 | S. cerevisiae deletion strains, locus YLR370C, strain arc18, stronger effect = lower value 1 | S. cerevisiae deletion strains, locus YLR371W, strain rom2, stronger effect = lower value 1.02 | S. cerevisiae deletion strains, locus YLR384C, strain iki3, stronger effect = lower value 0.996 | S. cerevisiae deletion strains, locus YLR418C, strain cdc73, stronger effect = lower value 1.05 | S. cerevisiae deletion strains, locus YML016C, strain PPZ1, stronger effect = lower value 1.01 | S. cerevisiae deletion strains, locus YML032C, strain rad52, stronger effect = lower value 1.02 | S. cerevisiae deletion strains, locus YML120C, strain ndi1, stronger effect = lower value 1.02 | S. cerevisiae deletion strains, locus YML124C, strain tub3, stronger effect = lower value 1.02 | S. cerevisiae deletion strains, locus YMR058W, strain fet3, stronger effect = lower value 1.01 | S. cerevisiae deletion strains, locus YMR078C, strain ctf18, stronger effect = lower value 1.02 | S. cerevisiae deletion strains, locus YMR125W, strain sto1, stronger effect = lower value 0.996 | S. cerevisiae deletion strains, locus YMR129W, stronger effect = lower value 0.997 | S. cerevisiae deletion strains, locus YMR205C, strain PFK2, stronger effect = lower value 0.992 | S. cerevisiae deletion strains, locus YMR223W, strain ubp8, stronger effect = lower value 1.04 | S. cerevisiae deletion strains, locus YMR231W, strain pep5, stronger effect = lower value 1 | S. cerevisiae deletion strains, locus YMR263W, strain SAP30, stronger effect = lower value 1.02 | S. cerevisiae deletion strains, locus YMR307W, strain GAS1, stronger effect = lower value 1.12 | S. cerevisiae deletion strains, locus YNL067W, strain RPL9B, stronger effect = lower value 1.01 | S. cerevisiae deletion strains, locus YNL071W, strain lat1, stronger effect = lower value 1.01 | S. cerevisiae deletion strains, locus YNL128W, strain TEP1, stronger effect = lower value 1.02 | S. cerevisiae deletion strains, locus YNL153C, strain GIM3, stronger effect = lower value 1 | S. cerevisiae deletion strains, locus YNL183C, strain NPR1, stronger effect = lower value 0.922 | S. cerevisiae deletion strains, locus YNL209W, strain ssb2, stronger effect = lower value 1 | S. cerevisiae deletion strains, locus YNL233W, strain BNI4, stronger effect = lower value 1.01 | S. cerevisiae deletion strains, locus YNL248C, strain rpa49, stronger effect = lower value 1 | S. cerevisiae deletion strains, locus YNL250W, strain rad50, stronger effect = lower value 1.02 | S. cerevisiae deletion strains, locus YNL271C, strain bni1, stronger effect = lower value 1.03 | S. cerevisiae deletion strains, locus YNL298W, strain CLA4, stronger effect = lower value 1.03 | S. cerevisiae deletion strains, locus YNL307C, strain MCK1, stronger effect = lower value 1.03 | S. cerevisiae deletion strains, locus YNL322C, strain KRE1 (second series), stronger effect = lower value 0.997 | S. cerevisiae deletion strains, locus YNL322C, strain KRE1, stronger effect = lower value 1.01 | S. cerevisiae deletion strains, locus YNR049C, strain mso1, stronger effect = lower value 0.998 | S. cerevisiae deletion strains, locus YNR052C, strain pop2, stronger effect = lower value 1.02 | S. cerevisiae deletion strains, locus YOL006C, strain TOP1, stronger effect = lower value 1.07 | S. cerevisiae deletion strains, locus YOL012C, strain htz1 1.23 | S. cerevisiae deletion strains, locus YOL147C, strain pex11, stronger effect = lower value 1 | S. cerevisiae deletion strains, locus YOR001W, strain rrp6, stronger effect = lower value 0.999 | S. cerevisiae deletion strains, locus YOR061W, strain CKA2, stronger effect = lower value 1.02 | S. cerevisiae deletion strains, locus YOR069W, strain VPS5, stronger effect = lower value 1.01 | S. cerevisiae deletion strains, locus YOR070C, strain gyp1, stronger effect = lower value 1 | S. cerevisiae deletion strains, locus YOR080W, strain dia2, stronger effect = lower value 0.998 | S. cerevisiae deletion strains, locus YOR083W, strain WHI5, stronger effect = lower value 1.01 | S. cerevisiae deletion strains, locus YOR106W, strain vam3, stronger effect = lower value 1.02 | S. cerevisiae deletion strains, locus YOR136W, strain idh2, stronger effect = lower value 1.02 | S. cerevisiae deletion strains, locus YOR144C, strain elg1, stronger effect = lower value 1.01 | S. cerevisiae deletion strains, locus YOR184W, strain ser1, stronger effect = lower value 1.06 | S. cerevisiae deletion strains, locus YOR231W, strain MKK1, stronger effect = lower value 0.996 | S. cerevisiae deletion strains, locus YOR265W, strain rbl2, stronger effect = lower value 1 | S. cerevisiae deletion strains, locus YOR270C, strain vph1, stronger effect = lower value 1.01 | S. cerevisiae deletion strains, locus YOR290C, strain snf2, stronger effect = lower value 1.02 | S. cerevisiae deletion strains, locus YOR316C, strain cot1, stronger effect = lower value 1.03 | S. cerevisiae deletion strains, locus YPL051W, strain arl3, stronger effect = lower value 1.01 | S. cerevisiae deletion strains, locus YPL055C, strain LGE1, stronger effect = lower value 1.04 | S. cerevisiae deletion strains, locus YPL078C, strain atp4, stronger effect = lower value 0.999 | S. cerevisiae deletion strains, locus YPL106C, strain sse1, stronger effect = lower value 0.996 | S. cerevisiae deletion strains, locus YPL240C, strain hsp82, stronger effect = lower value 1.02 | S. cerevisiae deletion strains, locus YPL241C, strain CIN2, stronger effect = lower value 1.01 | S. cerevisiae deletion strains, locus YPL256C, strain CLN2, stronger effect = lower value 0.981 | S. cerevisiae deletion strains, locus YPR119W, strain clb2, stronger effect = lower value 1.01 | S. cerevisiae deletion strains, locus YPR141C, strain kar3, stronger effect = lower value 1.02 | S. cerevisiae deletion strains, locus YPR163C, strain tif3, stronger effect = lower value 1.01 | S. cerevisiae deletion strains, locus YPR167C, strain met16, stronger effect = lower value 1.02 | S. cerevisiae deletion strains, strain wtn01, stronger effect = lower value 1.02 | S. cerevisiae strains, strain wild type, stronger effect = lower value 1.01
